Screens as filed in PubChem BioAssay.
A selection: hits, their analogues and other compounds. The true share with any hit is near 5.7%.
hcDAF12 agonist: H. contortus DAF-12 nuclear receptor activators, primary screen, cell-based, luminescence, HEK293, lit1-tk-luc reporter. HEK293 hcDAF-12 lit1-tk-luc reporter; 0% DMSO, 100% Δ7-dafachronic acid. activation, % at 6.8 µM. 370,000 compounds, 1.4% hits;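 active = activation above the mean of all tested compounds plus 3 SD, cut at about 5.5% in these data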
AHR activator: AHR activators, primary screen, cell-based, luminescence, luciferase reporter, human; activation, % at 5 µM; Aryl hydrocarbon receptor (Homo sapiens), P35869; AHR-responsive luciferase reporter cells; 320,000 compounds, 2.5% hits; in the data active = activation above about 47%
Target sequence (P35869 whole entry, looked up): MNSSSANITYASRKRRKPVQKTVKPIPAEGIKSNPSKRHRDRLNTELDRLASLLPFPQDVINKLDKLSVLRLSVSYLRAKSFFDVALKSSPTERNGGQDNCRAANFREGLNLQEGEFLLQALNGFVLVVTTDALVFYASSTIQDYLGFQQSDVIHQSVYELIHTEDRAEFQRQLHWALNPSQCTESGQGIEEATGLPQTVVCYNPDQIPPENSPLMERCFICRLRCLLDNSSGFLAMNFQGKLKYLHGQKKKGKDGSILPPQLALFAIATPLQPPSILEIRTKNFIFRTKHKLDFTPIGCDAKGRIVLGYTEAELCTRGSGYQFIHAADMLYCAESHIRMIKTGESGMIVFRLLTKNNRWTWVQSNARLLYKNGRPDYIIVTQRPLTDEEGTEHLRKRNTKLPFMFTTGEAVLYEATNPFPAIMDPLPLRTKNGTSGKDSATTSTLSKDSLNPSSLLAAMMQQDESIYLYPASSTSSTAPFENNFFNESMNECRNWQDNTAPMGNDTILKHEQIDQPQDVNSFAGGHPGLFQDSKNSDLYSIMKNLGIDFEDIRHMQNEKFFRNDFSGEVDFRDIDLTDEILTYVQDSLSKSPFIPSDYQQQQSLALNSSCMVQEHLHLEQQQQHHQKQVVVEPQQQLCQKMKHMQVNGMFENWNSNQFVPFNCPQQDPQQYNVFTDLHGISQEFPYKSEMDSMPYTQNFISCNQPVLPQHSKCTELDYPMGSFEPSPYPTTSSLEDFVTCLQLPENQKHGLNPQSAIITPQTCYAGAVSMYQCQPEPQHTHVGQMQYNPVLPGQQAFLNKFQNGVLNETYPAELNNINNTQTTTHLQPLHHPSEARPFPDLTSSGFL
DAX1 inh-1: DAX1 (NR0B1) inhibitors, primary screen, cell-based, HEK293, Gal4-DAX1, luciferase luminescence; Nuclear receptor subfamily 0 group B member 1 (Homo sapiens), P51843; HEK293 Gal4-DAX1 luciferase reporter; inhibition, % at 6.75 µM; 340,000 compounds, 0.99% hits; AID 504766, 2011;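 active = inhibition above the mean over all tested compounds plus 3 SD, cut at about 4.2% in these data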;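 also: inhibition shows as a rise in luminescence from relieved DAX1 repression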
DAX1 inh-2: DAX1 (NR0B1) inhibitors on StAR promoter, primary screen, cell-based, luminescence, SF-1 (NR5A1), full-length DAX-1; HEK293T StAR-luciferase reporter, SF-1/DAX-1 repression relief; inhibition, % at 6.8 µM; 370,000 compounds, 1.1% hits; AID 652010, 2013;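 active = inhibition above the mean over all tested compounds plus 3 SD, cut at about 3.6% in these data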;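 also: higher inhibition means more luminescence from relief of DAX-1 repression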
ssDAF-12 act: S. stercoralis DAF-12 nuclear receptor activators, primary screen, cell-based, luminescence, HEK293, GRIP1 co-expression, lit1-tk-luc. Nuclear hormone receptor DAF-12 (Strongyloides stercoralis). activation, % at 6.8 µM. 370,000 compounds, 1% hits. AID 652126, 2013. HEK293 ssDAF-12/GRIP1 lit1-tk-luc reporter; % of 3 µM dafachronic acid response;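 active = activation above the mean over all tested compounds plus 3 SD, cut at about 0.9% in these data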
hgDAF-12 ag: H. glycines DAF-12 receptor agonists, primary screen, cell-based, luminescence, HEK293, GAL4 fusion, UAS-luciferase; Nuclear hormone receptor DAF-12 (Heterodera glycines), GAL4 fusion; HEK293 GAL4-hgDAF12 UAS-luciferase reporter, agonist luminescence; normalized to butyrate control; activation, % at 6.8 µM; 370,000 compounds, 1.8% hits; AID 687014, 2013;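 active = activation above a cutoff set at the mean of all screened compounds plus 3 SD, cut at about 10% in these data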
Of the large screens only hits and unclear results are named; the others gave an inactive call.

CC(C)(C)C(=O)OCc1nc(-c2ccc3c(c2)OCCO3)cs1	none
O=C(NC1CC1)c1sc2cc(Cl)ccc2c1Cl	DAX1 inh-2 4.3
COc1cc(OC)cc(C(=O)NCC(=O)OCc2ccc(Cl)c(Cl)c2)c1	none
COc1cccc(NS(=O)(=O)NC(=O)c2c[nH]c3ccccc23)c1	none
O=C(CCc1nnc(Cc2c[nH]c3ccccc23)o1)NC1CCCC1	none
Cc1ccc(C2=NN=C(NC(=O)C(F)(F)F)SC2)cc1	ssDAF-12 act 2.3, hgDAF-12 ag 12 (no result: AHR activator)
COc1cc(NS(=O)(=O)c2ccc(NC(=O)/C=C/c3cccc([N+](=O)[O-])c3)cc2)ncn1	AHR activator 104
CC(=O)Nc1ccc(S(=O)(=O)NCc2ccccn2)cc1	DAX1 inh-1 4.3
O=C(N/N=C/C1CC2C=CC1C2)c1ccccc1O (centres undefined)	none
Cc1ccc(Cn2ccc(NC(=O)c3cc(C)on3)n2)cc1	none
Cc1cc(NS(=O)(=O)c2c(C(=O)N3CCOCC3)c(C)n(C)c2C)ccc1Br	none
C1=C(c2ccccc2)CCN(c2nc3ccccc3n3cnnc23)C1	AHR activator 78.7
CCN(C(=O)CSc1ncccc1C(=O)Oc1cccc([N+](=O)[O-])c1)c1cccc(C)c1	none
CCOC(=O)CC(=O)CSc1nc2cc(C)ccc2cc1C	hcDAF12 agonist 6.4
O=C1CCCCC1Sc1nnc(Nc2ccccc2)s1 (centres undefined)	hgDAF-12 ag 10.7
COc1cccc(CC(=O)O[C@@H]2CCC[C@@]3(C(=O)N(Cc4ccccc4)c4ccccc43)[C@H]2NC(=O)CCc2ccccc2)c1	none (no result: AHR activator, DAX1 inh-1)
CCN(CC)c1ccc(C(=S)NCc2ccccc2)cc1	DAX1 inh-1 7.3
COc1cc(/C=C2\NC(=S)N(C)C2=O)ccc1OCc1cccc(F)c1	none
Cc1ccc(Sc2nc3ccc(C)cn3c(=O)c2/C=N/O)cc1	none
Cn1nccc1C(=O)Nc1nnc(C2CC2)s1	none
O=C(Nc1ccccc1Cl)c1cc(=O)c2ccccc2o1	none
Cc1occc1C(=O)Nc1nccs1	none
CN(CCCn1ccc(NC(=O)OCc2ccccc2)nc1=O)Cc1ccco1	none (no result: AHR activator)
Cc1cccc(NC(=O)Nc2cccc(C#N)c2)n1	DAX1 inh-1 5.4
CCOC(=O)[C@]12CCCCC/C=C\1N(Cc1ccc(OC)cc1)C(=O)[C@H]2CC(=O)NCCCCc1ccccc1	none (no result: AHR activator, DAX1 inh-1)
CCC(NC(=O)c1oc2ccccc2c1COC)c1ccc(OC)cc1 (centres undefined)	none
COCCNC(=S)N1CCN(c2nc(-c3cccc(OC)c3)cs2)CC1	DAX1 inh-1 4.3
c1ccc(-c2nc3ccccc3[nH]2)nc1	ssDAF-12 act 1.3
O=C1C=C(c2ccccc2Oc2ccccc2)C[C@@H](c2ccc(F)cc2)C1	none (no result: AHR activator)
O=C(c1cc(-c2ccc(Cl)cc2)on1)N1CCOCC1	DAX1 inh-2 4.0, hgDAF-12 ag 12.2
CC1CC1C(=O)Nc1nc(-c2cccs2)c(-c2cccs2)s1 (centres undefined)	AHR activator 78.2, ssDAF-12 act 2.0
O=C(O)CSc1nc2c(c(C(F)(F)F)n1)CCc1ccccc1-2	none
O=C(CSc1nc2ccccc2[nH]1)Nc1nc(-c2cccc(Br)c2)cs1	AHR activator 64.5
COc1ccc(NC(=S)/N=C(\N)Nc2nc(C)c3ccccc3n2)cc1	AHR activator 65.5
C[C@@H]1CN([C@@H](C)CO)C(=O)c2cc(N(C)C)ccc2O[C@@H]1CN(C)Cc1ccncc1	ssDAF-12 act 1.3
Nc1ccc(CCNc2ncnc3c2ncn3[C@@H]2O[C@H](CO)[C@@H](O)[C@H]2O)cc1	none
CCCCn1nnc(N(C(=O)c2cccs2)C(=O)c2cccs2)n1	DAX1 inh-1 5.7 (no result: AHR activator)
Cc1ccc(C(=O)CSc2nc3ccc(C(=O)NCCN4CCCCC4)cc3c(=O)[nH]2)cc1	hcDAF12 agonist 5.6
Cc1cc(N/C=C(\C#N)S(=O)(=O)c2ccc(Cl)cc2)nc(C)n1	DAX1 inh-1 4.2
N#CCCN/N=C(/Cc1nc2ccccc2[nH]1)c1ccc(Cl)cc1	AHR activator 47.7 (no result: hcDAF12 agonist, DAX1 inh-1, DAX1 inh-2, ssDAF-12 act, hgDAF-12 ag)
CCCCc1cc(=O)oc2cc(C)cc(OCC(=O)NCc3ccncc3)c12	AHR activator 56.0
Cc1nc(Nc2ccccc2)c2oc3ccc(Cl)cc3c2n1	AHR activator 51
O=C(C1CCCN(C2CC(=O)N(c3ccc(Cl)cc3)C2=O)C1)N1CCCC1 (centres undefined)	none (no result: AHR activator)
O=C(N/N=C/c1ccccn1)c1ccc(Br)cc1	none
O=C(O)c1ccc(/C=N/Nc2nc3ccccc3[nH]2)cc1	DAX1 inh-1 8.9
COC(=O)[C@@H](NC(=O)N1CCC(C)CC1)C(C)C	DAX1 inh-1 4.9
Cc1cccc(Nc2nc(-c3ccccc3)c(C(=O)Nc3cccnc3)s2)c1	AHR activator 50.8
COc1ccc(OCc2cccc(C(=O)Nc3ccc(CN4CCCCC4)cc3)c2)cc1	none
CCCCCC(=O)Nc1nc(C)c(-c2csc(Nc3cc(Cl)ccc3OC)n2)s1	AHR activator 50
Cc1c(C)c2ccc(OCC(=O)N[C@@H](Cc3c[nH]c4ccccc34)C(=O)O)cc2oc1=O	DAX1 inh-1 6.6
COc1cc2c(cc1OC)C1=NC(=O)CN1C(SCc1ccccc1)=N2	none
Cc1csc(SCC(=O)NC(=O)NC2CCCC2)n1	none (no result: DAX1 inh-1)
C[C@@H](C(=O)Nc1nccs1)N1C(=O)C2CC=CCC2C1=O (some centres undefined)	DAX1 inh-1 4.8
COc1ccccc1CNC(=O)C(=O)NCC1CCCN1S(=O)(=O)c1cccs1 (centres undefined)	none
CCCCOC(=O)Nc1ccc(C(N)=O)cc1	DAX1 inh-1 4.3
CCN(CC)c1ccc(/C=N/Nc2nc3ccccc3[nH]2)cc1	none (no result: AHR activator)
O=C1NC(c2ccc(O)cc2)Nc2ccccc21 (centres undefined)	none
CCCCn1c(O)c(N=Nc2ccccc2O)c2ccccc21	AHR activator 60
COC(=O)c1ccccc1S(=O)(=O)N1CCC(C(=O)N2CCC2)CC1	none
C(=N\Nc1ccccn1)/c1c[nH]c2ccccc12	AHR activator 48
COc1ccc(S(=O)(=O)N2CCN(C(=O)c3cc(C)nc4ccccc34)CC2)cc1OC	none
CC(=O)c1ccc(NC(=S)NCCCn2ccnc2)cc1	none
COC(=O)[C@]12C[C@H](CC(=O)NCc3ccc(C)o3)C(=O)N(Cc3ccco3)C1=C[C@H](C(C)(C)C)O[C@@H]2C	none (no result: AHR activator, DAX1 inh-1)
